Hits are enriched below; roughly 2.4% of the tested compounds scored in any of these assays.
D2 PAM-1 – human D2 receptor positive allosteric modulation | P14416 | DiscoveRx D2 beta-arrestin cells, luminescence, 90 min; 100% = 57 uM dopamine signal | potentiation, % (concentration not given with the values) | actives 0.23% (n = 360,000); in the data active = potentiation above about 50%; inconclusive = mostly about 30% to 49%
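PathHunter D2 cells, attached overnight at 37 deg C, received compound in DMSO plus dopamine at EC20 (50 nM final) for 90 min at 37 deg C. Beta-arrestin recruitment was read as luminescence after 1 h with detection reagent at ambient temperature.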
D2 ag-1 – human D2 receptor agonism in beta-arrestin assay; DiscoveRx PathHunter D2 beta-arrestin, luminescence, 90 min; 100% = 57 uM dopamine signal; actives 0.084% (n = 360,000); AID 624465; P14416; activation, % (concentration not given with the values); in the data active = activation above about 40%; inconclusive = between about 15% and that limit
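Agonist mode: compounds alone added to overnight-plated D2 PathHunter cells for 90 min at 37 C, with 57 uM final dopamine (EC100) defining full response. Beta-arrestin recruitment detected by chemiluminescent reagent, read after 1 h at ambient temperature.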
D2 PAM-2 – D2 dopamine receptor (human) potentiation | HEK293 T-REx D2, calcium flux, EC20 dopamine potentiation | potentiation, % at 10 µM | actives 0.34% (n = 340,000) | AID 485347 | P14416;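 active = potentiation over 3 SD above the plate norm, cut at about 30% in these data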
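Potentiation of an EC20 dopamine calcium response is measured in a force-coupled, tetracycline-inducible Hek293 Trex D2 line. Compound-only kinetic reads over 180 s flag agonists before dopamine addition.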
D2 ag-2 – activates the human D2 dopamine receptor | P14416 | AID 485358 | actives 0.53% (n = 340,000) | activation, % at 2 µM | HEK293 T-REx D2 cells, calcium flux agonist mode;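 active = activation over 3 SD above normal in the single-dose calcium agonist read, cut at about 30% in these data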
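Agonism scored from kinetic calcium signal (1 read/sec, 180 s) following compound pin transfer, after a 10 s baseline. Cells: HEK293 Trex line expressing inducible D2 receptor coupled to calcium, dye-loaded after overnight culture at 30 C.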
D2 antagonist – antagonizes the human D2 dopamine receptor | actives 2% (n = 340,000) | P14416 | inhibition, % at 10 µM | HEK293 TREx D2 cells, calcium flux, dopamine EC80 | AID 485344; in the data active = inhibition above about 30%; inactive = below that, where a call was filed
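Tetracycline-induced HEK293 TREx cells expressing D2 receptor forced-coupled to calcium signalling, loaded with no-wash calcium dye. Compounds added and calcium flux read 180 s, then dopamine added at EC80 and read a further 180 s.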
D3 ag – activates human D3 dopamine receptor beta-arrestin recruitment; actives 4% (n = 2,300); shares compounds with D2 ag-2; DiscoveRx D3 beta-arrestin cells, luminescence, 90 min; Potency, µM (titrated, usually from 76.9 µM), hits mostly activators; note: nearly all actives have a fitted effect of over 70% in size
Target sequence (P35462 whole entry, looked up): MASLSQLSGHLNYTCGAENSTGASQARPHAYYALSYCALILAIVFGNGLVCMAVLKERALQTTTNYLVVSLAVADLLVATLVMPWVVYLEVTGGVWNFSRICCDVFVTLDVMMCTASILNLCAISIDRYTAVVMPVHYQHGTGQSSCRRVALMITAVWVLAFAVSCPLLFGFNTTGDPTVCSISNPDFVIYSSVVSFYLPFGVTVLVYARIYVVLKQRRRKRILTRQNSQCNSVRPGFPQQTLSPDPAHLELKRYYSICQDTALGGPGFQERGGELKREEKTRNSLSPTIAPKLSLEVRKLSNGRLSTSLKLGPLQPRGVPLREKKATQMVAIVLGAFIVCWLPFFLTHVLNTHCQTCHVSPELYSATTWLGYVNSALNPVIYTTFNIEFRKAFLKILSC
D2 ag-3 – D2 receptor agonism, beta-arrestin counterscreen | AID 720507 | Potency, µM (top dose mostly 76.9 µM), actives largely listed as activators | shares compounds with D2 ag-2 | DiscoveRx PathHunter D2 beta-arrestin, luminescence, 90 min; response scale: percent relative to full dopamine signal | actives 5.9% (n = 2,300); note: nearly all actives have a fitted effect of over 70% in size
Large screens that a line does not name were inactive (follow-up assays come after a bar, where shown). Unless noted, calls come from the whole dose curve; as a rule, active = well fitted activation curve with a large enough effect; inconclusive = small, poorly fitted or top-dose-only effect; inactive = flat fitted curve, though single readings scatter.

Cc1ccccc1NC(=O)Cn1nnc(C(=O)NCCc2ccccc2)c1N	none (no result: D2 PAM-1, D2 ag-1, D2 antagonist)
Nc1nonc1-n1nnc(C(=O)N/N=C/c2ccc(Br)cc2)c1-c1ccc2c(c1)OCO2	D2 antagonist 41 | D3 ag inactive | D2 ag-3 inactive
CCn1c(=O)cc(SCC(=O)NCCN2CCN(Cc3ccccc3)CC2)c2ccccc21	D2 ag-2 44 | D3 ag inactive | D2 ag-3 inactive
CCCC(c1nnnn1CCOC)N1CCN(Cc2ccccc2)CC1 (stereo not drawn)	D2 ag-2 33 | D3 ag inactive | D2 ag-3 inactive
Cc1cccc(CC(=O)NC2CC(=O)N(c3ccccc3)C2)c1 (stereo not drawn)	none (no result: D2 PAM-1, D2 ag-1, D2 antagonist)
Cc1cccc(N2CCN(C(=O)CCCn3ncn4c(cc5occc54)c3=O)CC2)c1C	none (no result: D2 PAM-1, D2 ag-1, D2 antagonist)
CC(OC(=O)Cc1ccc(Cl)cc1)C(=O)NC1CCCCC1C (stereo not drawn)	none | D3 ag inactive | D2 ag-3 inactive
O=C1CC(c2ccccc2)NN1 (stereo not drawn)	none | D3 ag inactive | D2 ag-3 inactive
CC(C)c1ccc(NC(=S)N(C)CCc2ccccn2)cc1	D2 antagonist 36.0 | D3 ag inactive | D2 ag-3 inactive
Cn1ccc2ccc(C3=CC(=O)C[C@H](c4ccc(F)cc4)C3)cc21	none | D3 ag inactive | D2 ag-3 inactive
CC1(C(=O)NC2CCCCC2)CCC(=O)N1C1CCN(Cc2ccccc2)CC1 (stereo not drawn)	none (no result: D2 PAM-2, D2 ag-2, D2 antagonist)
Cc1cc(C)n(CCc2nc3c4ccccc4nc(N4CCN(c5ccccc5)CC4)n3n2)n1	none (no result: D2 PAM-1, D2 ag-1, D2 antagonist)
O=C(CN1CCc2ccccc2C1)Nc1ccccc1N1CCCCCC1	none
COc1cccc(NC(=O)Cn2c(=O)n(CCc3ccc(OC)c(OC)c3)c(=O)c3ccccc32)c1	none (no result: D2 PAM-1, D2 ag-1, D2 PAM-2, D2 antagonist)
O=C(NCc1ccccc1F)C(=O)NCC(c1ccco1)S(=O)(=O)c1ccccc1 (stereo not drawn)	none (no result: D2 PAM-1, D2 ag-1, D2 ag-2, D2 antagonist)
O=C(Cn1c2[n+](c3ccc(C(F)(F)F)cc31)CCCCC2)c1ccc2c(c1)OCCO2	none
COc1cc(N)c(Cl)cc1C(=O)OCC(=O)NCc1cccs1	none (no result: D2 PAM-2, D2 ag-2, D2 antagonist)
CC(=O)Nc1ccc(NC(=O)CN2CCN(c3ccccn3)CC2)cc1	D2 ag-1 inconclusive, D2 ag-2 82, D2 antagonist 84 | D3 ag inconclusive | D2 ag-3 inconclusive
O=C(CSc1ccc2nnc(-c3ccncc3)n2n1)NCC1CCCO1 (stereo not drawn)	none | D3 ag inactive | D2 ag-3 inactive
CCOc1cc(-c2c(C)c(CC)nc(N)c2C#N)ccc1O	D2 ag-1 inconclusive | D3 ag inactive | D2 ag-3 inconclusive
O=C(c1ccc(F)c(S(=O)(=O)N2CCOCC2)c1)N(c1ccccc1)c1ccccn1	none (no result: D2 PAM-2, D2 ag-2, D2 antagonist) | D3 ag inactive | D2 ag-3 inconclusive
O=C(CN1CCN(c2ccc(O)cc2)CC1)Nc1cc(S(=O)(=O)N2CCCC2)ccc1Cl	D2 ag-2 53.9, D2 antagonist 43.9 | D3 ag 39.8µM | D2 ag-3 inconclusive
Cc1nc2cc(C(=O)NCc3cccnc3)ccc2n1-c1ccc(F)cc1F	none
CCOC(=O)C1CCN(CC(O)COc2ccc(C(=O)CC)cc2)CC1 (stereo not drawn)	D2 ag-1 inconclusive, D2 ag-2 79, D2 antagonist 56 | D3 ag inactive | D2 ag-3 inconclusive
Cc1cc(=O)oc2cc(OCC(O)CN3CCN(c4ccccc4)CC3)ccc12 (stereo not drawn)	D2 ag-1 52.3, D2 ag-2 89.9, D2 antagonist 71.9 | D3 ag inactive | D2 ag-3 inconclusive
Cc1ccc(C(C)C)c(OCCN(C)C)c1	none
COc1cc(/C=N/NC(=O)C(C)Nc2n[nH]c(=O)[nH]c2=O)ccc1O (stereo not drawn)	none (no result: D2 PAM-2, D2 ag-2, D2 antagonist)
CCOc1ccc(N(CC)S(=O)(=O)N2CCCC(C(=O)Nc3ccc(OC)c(OC)c3)C2)cc1 (stereo not drawn)	none (no result: D2 PAM-1, D2 ag-1, D2 antagonist)
CC(=O)NCCc1nc2cc(NC(=O)c3cccc([N+](=O)[O-])c3)ccc2n1C	none
COc1ccc(-c2cn[nH]c2-c2ccc(OCc3ccc([N+](=O)[O-])cc3)cc2O)cc1	D2 PAM-1 52 (no result: D2 PAM-2, D2 ag-2, D2 antagonist)
CCn1cc2c(n1)-c1c(oc(C(=O)Nc3ccc(Br)cc3F)c1C)CC2	none (no result: D2 PAM-1, D2 ag-1, D2 PAM-2, D2 antagonist)
O=C(/C=C/c1ccccc1)NCC(=O)N/N=C/c1cccs1	D2 ag-2 43 | D3 ag inactive | D2 ag-3 inactive
CC(=O)N1c2ccc(S(=O)(=O)N3CCC(C(=O)Nc4cccc(C)c4)CC3)cc2CC1C (stereo not drawn)	none
CC(=O)N1CCCN(C(=O)c2ccc3nc(Cc4cccc(Cl)c4)oc3c2)CC1	none
CCC(C)(C)n1nnnc1C(c1ccccc1)N1CCc2ccccc2C1 (stereo not drawn)	none
O=C(CCN1CCN(c2ccccc2)CC1)Nc1ccc(OCc2ccccc2)cc1	D2 ag-2 53, D2 antagonist 65 | D3 ag inconclusive | D2 ag-3 inconclusive
O=C(Nc1ccc(Cl)cc1)c1nc[nH]c1C(=O)N1CCc2ccccc2C1	D2 antagonist 51 | D3 ag inactive | D2 ag-3 inactive
NC(=NCc1ccccc1)c1cccc([N+](=O)[O-])c1	none
N#C/C(=C/c1ccc(N2CCOCC2)o1)c1nc2ccccc2[nH]1	none | D3 ag inconclusive | D2 ag-3 inactive
CCOC(=O)c1c(C)oc2c1cc(NS(=O)(=O)c1ccc(C)cc1)c1ccccc12	none (no result: D2 PAM-1, D2 ag-1, D2 antagonist)
Cc1cc(C)c(NC(=O)Cn2c(=O)n(Cc3ccc(C(=O)NCc4ccco4)cc3)c(=O)c3sccc32)c(C)c1	none (no result: D2 PAM-1, D2 ag-1, D2 antagonist)
Cc1cc(N/N=C/c2ccccc2O)nc(-c2ccccc2O)n1	none
Cc1onc(-c2c(Cl)cccc2Cl)c1C(=O)N1CCc2ccccc2C1	D2 ag-2 72 | D3 ag inactive | D2 ag-3 inactive
Cn1c(N)c(C(=O)CSc2nnc(-c3ccccc3F)n2C2CC2)c(=O)n(C)c1=O	none
Cc1c(CCNC(=O)c2c(F)cccc2F)sc2nc(-c3ccc(F)cc3)nn12	none (no result: D2 PAM-1, D2 ag-1, D2 antagonist)
CC(C)C(C(=O)Nc1ccc(N2CCOCC2)cc1)N1C(=O)c2ccccc2C1=O (stereo not drawn)	none | D3 ag inactive | D2 ag-3 inactive
CC(C)CN(CCCNC(=O)c1cc(-c2cccs2)nc2ccccc12)CC(C)C	none (no result: D2 PAM-1, D2 ag-1, D2 ag-2, D2 antagonist)

High-throughput results as filed in PubChem BioAssay.
